The values below come from PubChem BioAssay (NCI).

This is part of a sample that, as a whole, favours compounds with a hit. Of some 83,000 tested, about 20% had one in any assay.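 In brief: 96-well plates, 48 h treatment, single concentration, percent growth endpoint.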 Unmarked numbers belong to inactive results. The source made the active and inactive calls. The calls were made as follows: active = growth percent below 10; inactive = the rest.

Test systems include DU-145 prostate; MALME-3M melanoma; MDA-MB-231 breast; RXF 393 renal; SF-268 CNS; SF-295 CNS; SF-539 CNS; UACC-257 melanoma; M14 melanoma; K-562 leukemia.
Test in all cases: NCI-60 one-dose screen, 48 h (100 = growth as untreated, 0 = no growth, -100 = all killed)
What all share (details): 10 µM unless noted

Turning to `CON=C1C[C@]2(C[C@@H]3C[C@@H](C/C=C(\C)C[C@@H](C)/C=C/C=C4\CO[C@@H]5[C@H](O)C(C)=C[C@@H](C(=O)O3)[C@]45O)O2)O[C@H](/C(C)=C/C(C)C)[C@H]1C`, the growth in the test with DU-145 prostate was 39.6%; in the test with MALME-3M melanoma, 65.9%; in the test with MDA-MB-231 breast, 54%; in the test on RXF 393 renal it was 47.2%; in the test on SF-268 CNS, 58.3%; in the test on SF-295 CNS, 33%. The growth in the test with SF-539 CNS is 85.1%; in the test with UACC-257 melanoma, 81.3%; in the test on M14 melanoma, 57.4%.
With `c1ccc2c(c1)oc1cc3c(cc12)nnc1cccn13`, the growth in the test on MALME-3M melanoma is 93.8%; in the test on MDA-MB-231 breast, 101%; with RXF 393 renal it was 127%; in the test on SF-268 CNS, 105%; with SF-295 CNS it was 101%; in the test on SF-539 CNS, 95.1%. The figures for the growth with UACC-257 melanoma and with M14 melanoma were 95.7% and 98.7%, respectively.
Consider `CCCCC/C=C\C/C=C/CCCCCCCCNC(=O)Nc1ccc([N+](=O)[O-])cc1`, for which the growth was 47.3% with DU-145 prostate; 82.9% with MALME-3M melanoma; 77.8% with MDA-MB-231 breast; 113% in the test on RXF 393 renal; 42.5% in the test with SF-268 CNS; 56.4% in the test on SF-295 CNS. The growth was 107% in the test with SF-539 CNS, 98.9% in the test with UACC-257 melanoma and 77.9% in the test with M14 melanoma.
Consider `COC(=O)c1ccc(C(=O)Nc2ccccc2N)cc1`, for which the growth with DU-145 prostate was 80.2%; with K-562 leukemia, 73.3%; with MDA-MB-231 breast, 67.3%; in the test with RXF 393 renal it was 86.8%; with SF-268 CNS, 65.4%; in the test with SF-539 CNS it was 64.9%. In addition, the values for the growth in the test with UACC-257 melanoma and in the test with M14 melanoma were 75.7% and 83.3%, respectively.
As to `O=C1c2cc(S(=O)(=O)O)ccc2C(=O)c2c1cccc2[N+](=O)[O-]`, the growth in the test on MALME-3M melanoma is 111%; with MDA-MB-231 breast, 112%; in the test with RXF 393 renal it was 128%; in the test with SF-268 CNS, 108%; in the test with SF-295 CNS, 100%; in the test on SF-539 CNS it was 104%. Besides, the growth with UACC-257 melanoma was 93%; with M14 melanoma it was 95.2%.
On to `COc1cc(-c2nc(Nc3nc4ccccc4[nH]3)nc(N)c2C#N)cc(OC)c1OC`, for which the growth in the test with DU-145 prostate is 61.8%; with MALME-3M melanoma, 65%; in the test with MDA-MB-231 breast it was 53%; with RXF 393 renal, -1.43% (active); with SF-268 CNS, 71.2%; with SF-295 CNS it was 18.1%. The growth was 58.9% in the test with SF-539 CNS, 69.5% in the test with UACC-257 melanoma and 53% in the test with M14 melanoma.
Turning to `CSC1=CC(=O)c2ccccc2C1=O`, the growth in the test on DU-145 prostate is 95.5%; with MALME-3M melanoma it was -0.209% (active); in the test on MDA-MB-231 breast, -14.5% (active); in the test with RXF 393 renal, 98.3%; in the test on SF-268 CNS it was 69%; in the test with SF-295 CNS, 93.7%. The growth with SF-539 CNS was 97.1%; in the test on UACC-257 melanoma, 42%; in the test on M14 melanoma, 94.7%.
As to `C=CCCCCCCCCC(=O)[O-].C=CCCCCCCCCC(=O)[O-].[Zn+2]`, the growth with MDA-MB-231 breast was 106%.
With `CC(=O)OCC1OC([S-])C(OC(C)=O)C(OC(C)=O)C1OC(C)=O.[Au+].c1ccc(CN2[CH-]N(Cc3ccccc3)C(c3ccccc3)=C2c2ccccc2)cc1`, the growth in the test with SF-295 CNS was -11.3% [4.75 µM] (active).
In the case of `CSc1nnc(-c2sc3nnc(-c4ccccc4)c(-c4ccccc4)c3c2O)o1`, the growth was 84.7% in the test on DU-145 prostate; 90.4% in the test with MDA-MB-231 breast; 82.6% in the test on RXF 393 renal; 80.6% in the test on SF-268 CNS; 40.8% with SF-295 CNS; 84.6% in the test on SF-539 CNS. The growth in the test with UACC-257 melanoma is 91.6%; in the test with M14 melanoma, 73%.
For the molecule `COC(=O)c1cc(-c2ccc(C)cc2)n(C(=O)CSc2nc3sc(C(N)=O)c(C)c3c(=O)n2Cc2ccccc2)n1`, the growth was 102% with DU-145 prostate; 101% in the test on K-562 leukemia; 106% in the test with RXF 393 renal; 108% in the test on SF-268 CNS; 109% in the test with SF-295 CNS; 104% in the test on SF-539 CNS. The growth in the test on UACC-257 melanoma is 106%; in the test with M14 melanoma it was 102%.
Regarding `Cc1ccc(N(CSc2ccc(Cl)cc2)CSc2ccc(Cl)cc2)cc1`, the growth with DU-145 prostate was 44.8%; in the test with MALME-3M melanoma it was 69.1%; with MDA-MB-231 breast, 18.4%; in the test with RXF 393 renal, 91.4%; with SF-268 CNS, 25%; in the test on SF-295 CNS, 11.3%. Further, the values for the growth with SF-539 CNS, in the test with UACC-257 melanoma and in the test on M14 melanoma were 16.1%, 88.9% and 57.8%, respectively.
Turning to `CN1CCn2c(c(Sc3ccc(C(=O)NO)cc3)c3ccccc32)C1=O`, the growth with DU-145 prostate is 36.3%; with MALME-3M melanoma, 63.6%; with MDA-MB-231 breast it was -15.2% (active); in the test with RXF 393 renal, -14.4% (active); in the test on SF-268 CNS, -34.9% (active); in the test on SF-295 CNS, -1.68% (active). Besides, the values for the growth in the test with SF-539 CNS, in the test with UACC-257 melanoma and in the test on M14 melanoma were -90.8% (active), -9.93% (active) and -37.7% (active), respectively.
Consider `N#Cc1c(O)c2c(c(O)c1C#N)C(=O)c1ccccc1C2=O`, for which the growth with MALME-3M melanoma was -16.5% (active); in the test on MDA-MB-231 breast it was 2.69% (active); in the test with RXF 393 renal, 92.3%; with SF-268 CNS it was 32.6%; in the test with SF-295 CNS it was 59.6%; in the test with SF-539 CNS, 46.9%. Besides, the growth in the test with UACC-257 melanoma was 28.4%; in the test with M14 melanoma, 2.51% (active).
For `O=C1NC(=O)C(CSc2ccccc2)(c2ccccc2)N1` (stereo unspecified), the growth was 123% with DU-145 prostate; 104% in the test on K-562 leukemia; 104% in the test with MDA-MB-231 breast; 103% with RXF 393 renal; 123% with SF-268 CNS; 113% in the test with SF-539 CNS. In addition, the growth with UACC-257 melanoma is 93.6%; in the test with M14 melanoma, 105%.
`CC(C)N1CCN(c2ccc(OC[C@H]3CO[C@](Cn4cncn4)(c4ccc(Cl)cc4Cl)O3)cc2)CC1`: the growth was 111% in the test with DU-145 prostate; 86.1% with MALME-3M melanoma; 65.8% with MDA-MB-231 breast; 74.7% with RXF 393 renal; 102% in the test on SF-268 CNS; 89% with SF-295 CNS. Besides, the growth is 79.4% with SF-539 CNS, -28.4% (active) in the test with UACC-257 melanoma and 52.8% in the test with M14 melanoma.
As for `Clc1ccc(C2=Nc3cccc4cccc(c34)N2)cc1Cl`, the growth with DU-145 prostate was 110%; with MALME-3M melanoma it was 102%; in the test on MDA-MB-231 breast, 97.4%; in the test with RXF 393 renal, -5.75% (active); with SF-295 CNS it was 112%; in the test with SF-539 CNS, 108%. Further, the growth was 93.6% in the test on UACC-257 melanoma and 103% in the test on M14 melanoma.
Turning to `CC(=O)OCC1O[C@@H]([S-])C(OC(C)=O)[C@H](OC(C)=O)[C@@H]1OC(C)=O.[Au+].c1ccc(CN2[CH-]N(Cc3ccccc3)C(c3ccccc3)=C2c2ccccc2)cc1`, in the test with SF-295 CNS, the growth is 31.1%.
As to `Cc1ccc(C(=O)O[C@H](C(=O)O)[C@H](OC(=O)c2ccc(C)cc2)C(=O)O)cc1`, the growth in the test on MDA-MB-231 breast is 113%.
